Measurements taken from PubChem BioAssay AID588405 (Sanford-Burnham Center for Chemical Genomics, 2011).
Out of some 360,000 compounds screened, about 6,200 (1.7%) were called active.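 How the source made its calls: active means inhibition of at least 50% at 20 µM; inactive means the rest.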 Only a selection was taken, and actives are over-represented in it overall.

Experiment: inhibition of PEG-3 promoter activity – cell-based, HeLa, luciferase luminescence, primary screen (AID 588405)
Details: HeLa PEG-Prom luciferase reporter, overnight, at 20 µM, hits give high values

inhibition, inactive:
CC(C)CNC(=O)C1(C)CCCN1C(=O)CSc1ccccc1 (stereo not given) -0.74%
O=C(/C=C/c1ccc(Cl)cc1)Nc1ccc(Br)cn1 -33.7%
COc1ccccc1NC(=O)Nc1nc(CC(=O)Nc2ccccc2F)cs1 4.34%
CCCCN1CC(N2CCN(Cc3cccc(C)c3)CC2)CS1(=O)=O (stereo not given) -1.8%
Cc1ccc(C)c(NC(CC(=O)c2ccccc2)C(=O)OCC(=O)c2cccs2)c1 (stereo not given) -74.6%
CC(C)OCCCNC(=O)CN1C(=O)/C(=C/c2ccccc2F)Oc2ccccc21 4.52%
CN1CCc2ccccc2C1Cc1ccccc1NC(=O)c1sc2ccccc2c1Cl (stereo not given) -137%
Cc1ccccc1OCCC(=O)OCC(=O)NC(C)c1ccccc1 (stereo not given) -0.76%
CC(=O)NN=C(C)c1ccc(NC(=O)C2CC2)cc1 -1.94%
O=C1c2ccccc2-c2ccccc2NC1O (stereo not given) -8.48%
CS(=O)(=O)N1CCC(C(=O)N2CCN(c3ccccc3)CC2)CC1 8.23%
CC(C)NC(=O)C1(C)CCCCN1Cc1cccc(C(F)(F)F)c1 (stereo not given) -13.2%
Cc1cc(=O)oc2cc(OCC(=O)Nc3nnc(C4CC4)s3)ccc12 2.23%
CC1(C(=O)Nc2ccc3c(c2)OCCO3)CCN1C(=O)Cc1cc(F)ccc1F (stereo not given) 2.13%
COc1ccccc1-c1nn(Cc2ccccc2)cc1C(=O)N1CCN(c2ncccn2)CC1 33.2%
CC(C)CNC(=O)C(=O)NCC(c1ccc2c(c1)OCO2)N1CCOCC1 (stereo not given) -15.4%
CCC(C)N(C(=O)CSc1nnnn1-c1ccccc1OC)C1CCS(=O)(=O)C1 (stereo not given) 6.27%
COc1ccc(N2C(=O)CCC(C(=O)Nc3ccccn3)C2c2ccc(OC)c(OC)c2)cc1 (stereo not given) 12.5%
COc1cc(NC(=O)c2cc(-c3ccc(F)cc3OC(C)C)n[nH]2)cc(OC)c1OC 33.7%
CN(CC(=O)Nc1ccc(Cl)c(C(F)(F)F)c1)C(=O)CCC(=O)c1ccccc1 12.6%
CCOC(=O)c1ccc(NC(=O)Cc2cccs2)cc1 -222%
C=C(C)COc1ccc(-c2ncncc2-c2ccc(OC)cc2)c(O)c1 -25.6%
CCCc1nc2c3ccccc3ccn2c1Cc1ccccc1C(F)(F)F -16%
CCCC(=O)N1CCC1(C)C(=O)NCc1ccc(C(C)C)cc1 (stereo not given) 1.21%
O=C(CNC(=O)OCc1ccccc1)Oc1cc2oc(=O)cc(-c3ccccc3)c2cc1Cl 11.5%
COc1ccccc1N1CCN(/N=C\C(Br)=C\c2ccccc2)CC1 -183%
CC1(Oc2ccccc2-c2ccno2)CCN(Cc2ccc(-c3ccccc3)o2)C1 (stereo not given) 0.4%
COc1ccccc1-n1c(SCC(=O)Nc2cccc(C(=O)O)c2)nnc1-c1ccccc1O -4.09%
COc1ccccc1-c1c(C#N)c(N)nc2c1CCC2 8.52%
O=C(Nc1cccc(C(F)(F)F)c1)c1ccc(N2CCNCC2)c([N+](=O)[O-])c1 22.1%
CCCNC(=O)C1(C)CCN(Cc2ccc(Cl)c(Cl)c2)C1 (stereo not given) 1.28%
CC1CCN(c2nc3c(c(=O)[nH]c(=O)n3C)n2CCCc2ccccc2)CC1 -2.12%
CCC(=O)c1ccc(OC(=O)/C=C/c2cc(OC)c(OC)c(OC)c2)cc1 3.36%
Cc1csc(NC(=O)CSc2nc(=O)n(CCCN(C)C)c3c2CCC3)n1 4.74%
Cc1coc(C)c1C(=O)CC1(O)C(=O)N(C)c2ccc(Cl)cc21 (stereo not given) 7.27%
Cc1cc2nc(-c3ccc(Cl)cc3)c(Cc3cccc(F)c3)n2c(C)c1Br -7.74%
CCOC(=O)/C(=N\Nc1ccccc1[N+](=O)[O-])c1csc(Nc2ccccc2)n1 20.3%
COc1ccc(C(NC(=O)C2CCN(CCCc3ccccc3)CC2)c2cccs2)cc1 (stereo not given) 2.75%
Fc1cccc(Cc2c(-c3cccc(Cl)c3)nc3ccc(Br)cn23)c1 -153%
COc1ccc(Cl)cc1NC(=O)CCS(=O)(=O)c1ccc(Br)cc1 21.8%
OC(c1ccc(Cl)c(F)c1)c1ncc(-c2ccccc2Cl)[nH]1 (stereo not given) 17.5%
CN1CCN(c2ccc(NC(=O)c3ccc4c(c3)[nH]c(=O)n4Cc3ccc(F)cc3)cc2)CC1 24.3%
COc1cc(CN2CCNC(=O)C2CC(=O)NCCc2ncccc2C)cc(OC)c1 (stereo not given) -16.1%
COc1ccc2[nH]c3c(c2c1)CCN1C(=O)C(CC(=O)NCCCN(C)C)C[C@H](C(=O)N2CCOCC2)[C@@]31CCC1CCCC1 (stereo not given in full) 1.46%
COc1ccc(N(C)C(=O)CCS(=O)(=O)c2cccc3nsnc23)cc1 -4.4%
OC[C@@H]1CN(Cc2ccc(-c3ccccc3)cc2)C[C@H](n2cnc3c(NC4CCCC4)ncnc32)O1 19.6%
C[C@H]([C@@H](O)[C@@H](O)[C@@H](C)C(C)(C)C)[C@H]1CC[C@H]2C3CC[C@H]4C[C@H](OS(=O)(=O)O)[C@@H](OS(=O)(=O)O)C[C@]4(C)[C@H]3CC[C@]12C (stereo not given in full) 6.06%
CC(C)(C)C(=O)N(Cc1ccccc1)c1ccccn1 -2.77%
CC=CCn1c(SCCCc2ccccc2)nc2c1c(=O)[nH]c(=O)n2C 0.45%
CC(=O)Nc1c2c(nn1-c1cccc(C)c1)CSC2 1.92%
O=C(CSc1nc2cccc(F)c2c(=O)n1-c1ccccc1)Nc1ccc2c(c1)CCC2 2.19%
CN1CCN(CCCCOc2ccccc2-c2ccccc2)CC1 7.99%
CCNC(=O)C1CCCN(C(=O)c2ccc(OC)cc2OC)CC1 (stereo not given) -2.59%
CCc1nc2ccccc2c(C(=O)NCc2ccc(OC)cc2)c1C 16.9%
COc1cccc(-n2c(=S)[nH]c3c(oc4ccccc43)c2=O)c1 -22.9%
CC(=O)Nc1ccc(-c2cn3cccnc3n2)cc1 -72.3%
O=C(Nc1ccc(F)cc1)C1CCN(C(=O)c2ccc([N+](=O)[O-])cc2)CC1 17.8%
Cc1cccc(CN2CCN(C3CN(Cc4cn(Cc5ccccc5F)nn4)S(=O)(=O)C3)CC2)c1 (stereo not given) -6.63%
CCN(CC)c1ncnc2c1ncn2[C@H]1CN(Cc2cccs2)C[C@@H](CO)O1 5.39%
Cc1cc(Br)ccc1NC(=O)CCCOc1cc(=O)n(C)c2ccccc12 -16.6%
COc1ccccc1C(=O)COC(=O)COc1ccc(C#N)cc1 10.1%
CC(=O)NC(c1ccccc1)c1nc(-c2cccc(C(C)C)c2)cs1 (stereo not given) 4.34%
Cc1ccsc1C(=O)OCC(=O)NCCc1ccccc1 -156%
COc1ccc(CN2CCC(C)(Oc3cccc(F)c3)C2)c2ccccc12 (stereo not given) -19.4%
O=C(CCS(=O)(=O)c1ccccc1)Nc1nc2c(s1)CCCC2 -47.1%
CC(=O)Nc1cnc(-c2ccc(O)cc2C)cn1 -46.9%
CCOC(=O)C1=C(CN2CCc3ccccc32)NC(=O)NC1c1cc(C)ccc1C (stereo not given) 34.6%
COc1ccc(NC(=O)N(C)C[C@@H]2OCc3cn(nn3)CCCC(=O)N([C@H](C)CO)C[C@H]2C)c(OC)c1 -5.47%
COc1ccc(OC)c(NC(=O)c2sc3nc(C)cc(C)c3c2N)c1 -12.4%
COc1ccc(-c2n[nH]c3c2CN(C(=O)c2ccc(F)cc2)CC3)cc1 -4.89%
CCOc1ccc(CCN2C(=S)N([C@@H](CC(C)C)CN3CCC[C@@H]3CN3C(=S)NC[C@@H]3Cc3ccc(O)cc3)C[C@@H]2CC(C)C)cc1 14.2%
CCC(=O)Nc1nc(C)c(C(=O)Nc2cccc(Cl)c2)s1 -28.7%
CN(Cc1ccccc1F)c1cc2c(c3c1ccn3C)C1CCC2O1 (stereo not given) 33.1%
Cc1ccc(C)c(S(=O)(=O)N2CCN(C(=O)Nc3ccccc3)CC2)c1 5.32%

inhibition, active:
O=C(Cc1csc(Nc2nc(=S)[nH]c3ccccc23)n1)NCCCN1CCN(c2cccc(Cl)c2)CC1 53.1%
O=C(Nc1ccccc1)c1nnsc1S(=O)(=O)c1ccc(Cl)cc1 67.4%
C=C1C2C[C@H](O)C(C)(C)[C@@]2(O)[C@H](O)C[C@]23C[C@@](C)(O)[C@H](CC[C@H]12)[C@H]3O (stereo not given in full) 98.4%
CCCCCCCCCCOC(=O)Cn1c(COc2ccc(C)cc2)[n+](C)c2ccccc21 116%
COc1cccc(CNCCc2c[nH]c3ccccc23)c1OCc1ccccc1F 92.7%
Cc1cc(C)c2[nH]c(=O)c(CN(Cc3ccccc3)C(=S)NCCCN(C)C)cc2c1 66.4%
CCN1CCC(O)(/C=C/c2ccc(C)cc2)C(C(=O)/C=C/c2ccc(C)cc2)C1 (stereo not given) 97.7%
c1ccc(C(=NNc2nc3ccccc3s2)c2ccccn2)cc1 60.3%
CCOC(=O)N1CCN(C(=O)c2nn(-c3ccc(C)cc3)c(=O)c3c2c2ccccc2n3C)CC1 58.2%
CCOc1ccc2nc(NC(=O)c3cc([N+](=O)[O-])ccc3N3CCOCC3)sc2c1 61.8%
Cc1nnc(SCC(=O)N2c3ccccc3C(C)(c3ccc(Cl)cc3)CC2(C)C)s1 (stereo not given) 51.1%
CCN(CC)CCCNC(=O)c1ccc2c(=O)n(Cc3ccc4c(c3)OCO4)c(=S)[nH]c2c1 56.1%
COc1ccc(CC(=O)Nc2ccc(-c3nnc(-c4ccc(C)cc4)o3)cc2)cc1 51.2%
O=C(CSc1cccc2cccnc12)N/N=C/c1cccnc1 74.3%
COc1ccc(OC)c(Cc2cnc3nc(N)nc(N)c3c2C)c1 54.3%
O=C(/C(=C/c1cccc(Cl)c1)c1nc2ccccc2[nH]1)c1ccccc1 109%
